Compounds without any hit were thinned out: in the full panel of roughly 83,000, 20% have a hit.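 The test compound was applied at a single concentration to cells in 96-well plates for 48 hours, and percent growth was recorded.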 Unmarked numbers belong to inactive results. Calls of active or inactive are those of the source. Rule for the calls: active = growth percent below 10; inactive = the rest.
tested on: HL-60(TB) leukemia; assay: NCI-60 one-dose screen, 48 h (100 = growth as untreated, 0 = no growth, -100 = all killed); conditions: 10 µM unless noted

Row | SMILES | growth
1 | CNC1=C([N+](=O)[O-])C(c2ccc(OC)cc2)C(C#N)=C(c2ccc[nH]2)O1 (stereo unspecified) | 93.9%
2 | COc1ccc(C2CC(c3ccc4c(c3)OCO4)=NN2C=O)cc1 (stereo unspecified) | 106%
3 | COc1ccc(C2C3=C(COC3=O)N(CCO)c3cc4c(cc32)OCCO4)cc1OC (stereo unspecified) | 6.34% (active)
4 | O=C1c2cc3c(cc2-c2c1c1cc(F)c(F)cc1c(=O)n2C[C@H](O)CO)OCO3 | -16.4% (active)
5 | N#Cc1ccc(-n2cnc(NC(=O)[C@H]3CCN(C#N)C3)c2)cc1 | -20.8% (active)
6 | CCN(CC)CCOc1ccc(/C(=C(\C)c2ccc(Cl)cc2)c2ccc(Cl)cc2)cc1 | 41.4%
7 | COc1ccc(C2CC(c3ccc(-c4ccccc4)cc3)=NN2c2ccc(S(N)(=O)=O)cc2)cc1 (stereo unspecified) | 69.4%
8 | Cc1nc2c(=O)nc3s/c(=C\c4ccco4)c(=O)n3c2nc1C | 98%
9 | CCC(C)(CC)c1ccc(O)c(C)c1 | 105%
10 | O=C1C=CC(n2cc(F)c(=O)[nH]c2=O)O1 (stereo unspecified) | 45.3%
11 | COc1ccc(/C=C(\C#N)C(=O)Nc2cccc(Nc3nc(SC)nc(-c4cccc([N+](=O)[O-])c4)c3C#N)c2)cc1OC | 95%
12 | Cc1ccc(/C=C(\C#N)n2nnc3cc(F)c(F)cc32)cc1 | -1.91% (active)
13 | CCN(CC)CCOc1cccc2c1C(=O)c1ccccc1C2=O | 93.3%
14 | Cc1cc(Cl)ccc1NS(=O)(=O)c1ccc(-c2cnc(C3CC3)o2)cc1 | -36% (active)
15 | C#CCNC(=O)[C@]1(C)CC[C@]2(C)CC[C@@H]3C(=CC[C@H]4[C@@]3(C)CC[C@H]3C(C)(C)C(=O)CC[C@]43C)[C@@H]2C1 | 56.2%
16 | COc1cc(Nc2c3ccc(Cl)cc3nc3ccc(OC)cc23)c2ncccc2c1 | 49.5%
17 | COc1ccc(C(C)C=O)cc1 (stereo unspecified) | 96.9%
18 | CCCCCCCCCCCC(=O)[O][Sn]([CH2]CCC)([CH2]CCC)[CH2]CCC | -44.1% (active)
19 | CCN(CC)CCNc1ccc(C)c2sc3cc(Cl)ccc3c(=O)c12 | 17%
20 | CC1(C)CN(c2cnc(C(=O)Nc3cc(F)cc4cccnc34)cn2)CCN1 | 11.7%
21 | O=C(/C(=C(\C(=O)c1ccccc1)c1ccccc1)c1ccccc1)c1ccccc1 | -1.48% (active)
22 | COc1cc(C=C2C(=O)NC(=S)NC2=O)cc(CN2CCCC2)c1O | 108%
23 | COc1cccc(C2C3=C(COC3=O)N(CCO)c3cc4c(cc32)CCC4)c1 (stereo unspecified) | -0.364% (active)
24 | Cc1cc(C)nc(SCC(=O)Nc2cccc(N=Cc3ccccc3O)c2)n1 | 96.6%
25 | CCN1CCN(c2nc(NNC(=O)c3ccccc3)nc(N3CCN(C(c4ccccc4)c4ccccc4)CC3)n2)CC1 | 23.3%
26 | COc1cc(-c2ccc[nH]2)[nH]c1/C=C1\N=C(C)C(C(=O)NC(C)C)=C1C | 26.1%

Source: PubChem BioAssay (NCI)
